# PubChem BioAssay (NCI)
# Values joined by “and” are separate entries in the source; they are usually repeats but may differ in a detail not shown here. Equal entries are not always repeated. The panel holds about 83,000 compounds, 20% with a hit somewhere; the sample as a whole holds those more often.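 96-well plates, one dose, 48 hours. Percent growth reported; active if below 10.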 A number with no mark means an inactive call. Active and inactive are the calls of the source.
# Experiments:
# Assay in all cases: NCI-60 one-dose screen, 48 h (100 = growth as untreated, 0 = no growth, -100 = all killed)
# Conditions in all cases: 10 µM unless noted
# NCI-H23 lung = test system: NCI-H23 lung
# NCI-H226 lung = test system: NCI-H226 lung
# NCI-H322M lung = test system: NCI-H322M lung
# HOP-62 NSCLC = test system: HOP-62 NSCLC
# NCI-H460 lung = test system: NCI-H460 lung
# HOP-92 NSCLC = test system: HOP-92 NSCLC
# NCI-H522 lung = test system: NCI-H522 lung
# A549/ATCC NSCLC = test system: A549/ATCC NSCLC
# 786-0 renal = test system: 786-0 renal
# COLO 205 colon = test system: COLO 205 colon
Compound,growth (NCI-H23 lung),growth (NCI-H226 lung),growth (NCI-H322M lung),growth (HOP-62 NSCLC),growth (NCI-H460 lung),growth (HOP-92 NSCLC),growth (NCI-H522 lung),growth (A549/ATCC NSCLC),growth (786-0 renal),growth (COLO 205 colon)
O=C1c2ccccc2C(=O)c2sc(Nc3cccc(Cl)c3)nc21,-51.4% (active),-44.3% (active),64.5%,-77.3% (active),72.1%,65.2%,-32% (active),30.7%,8.79% (active),84.7%
CCN1/C(=C\c2cc[n+](CC)c3ccccc23)C=Cc2ccccc21,12.7%,19.6%,25.4%,18.7%,-32.8% (active),-21.9% (active),12.4%,18.9%,25%,-35.2% (active)
CC(=O)C(=Cc1ccc(C=C(C(C)=O)C(C)=O)cc1)C(C)=O,4.19% (active),-14.5% (active),102%,83.2%,36.2%,81.6%,-53.9% (active),84.2%,2.51% (active),-70.9% (active)
CCC(c1cccc(O)c1)C(CC)c1cccc(O)c1 (stereo not given),78.7%,82.7%,59.5%,83.8%,59.4%,57%,56.3%,67.8%,74.8%,61.9%
CCC(CCCN(CC)CCc1ccccc1)OC(=O)c1cc(OC)c(OC)c(OC)c1 (stereo not given),81.5%,89.7%,72.2%,68.7%,101%,86.4%,69.6%,75.1%,89.9%,81.1%
Cc1ccc(NS(=O)(=O)c2ccc(C)cc2)cc1,100% and 98.2%,95.9% and 88.6%,102% and 91.5%,98.5% and 92.7%,107% and 106%,100% and 96.7%,97.9% and 77.9%,88.1% and 107%,100% and 99.3%,111% and 103%
Cc1cc(C(C)(CC(C)C)c2ccc(O)c(C)c2)ccc1O,108%,93%,94.6%,104%,104%,88.3%,92.6%,81.5%,102%,125%
